Experimental data from PubChem BioAssay.

Columns and labels:
[1] = tested on: Human papillomavirus type 1a protein E7 (residues 44-93); test: small molecules binding HPV E7 44-93 – biochemical, small-molecule microarray, residues 44-93, 635 nm fluorescence, primary screen (AID 1108); details: fluorescence 635 nm, higher = more signal;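 also: E7 fragment applied at 1 µg/mL in TBST for 1 h at 4 C; score combines spot fluorescence with its signal to noise ratio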
[2] = hepatitis C replication reporter changes, two-sided – Huh7 cells, luciferase reporter, HCV replication inhibitor project, primary screen (AID 1109); details: Huh7 HCV replicon luciferase reporter, 48 h; higher = more signal;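 also: huh7 hepatoma cells harbouring a luciferase neomycin HCV replicon reporter; luciferase luminescence as measure of HCV replicon replication; test concentration not given here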
[3] = target: Left-right determination factor 2 (Homo sapiens) (UniProt O00292); test: small molecules binding LEFTY2 protein – biochemical, small-molecule microarray, 635 nm fluorescence scan, primary screen (AID 1110); details: higher = more signal
[4] = target: Calmodulin-1 (Homo sapiens) (UniProt P0DP23); test: small molecules binding calmodulin-1 with EGTA – biochemical, small-molecule microarray, Cy5-labelled CALM1, profiling panel (AID 1111); details: Cy5-CALM1 binding fluorescence, higher = more signal;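 also: labelled calmodulin applied in Tris saline Tween buffer holding calcium plus EGTA and DTT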
[5] = target: Calmodulin-1 (Homo sapiens) (UniProt P0DP23); test: small molecules binding Ca-loaded calmodulin-1 – biochemical, small-molecule microarray, Cy5-labelled CALM1, plus calcium, artefact control for SMM control-protein annotation, profiling panel (AID 1112); details: Cy5-CALM1 binding fluorescence, higher = more signal;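 also: score merges spot fluorescence with signal to noise from triplicate slides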
[6] = probe aWnt5a binding to arrayed compounds – biochemical, biotinylated probe, 635/667 nm fluorescence, primary screen (AID 1113); details: small-molecule microarray, higher = more signal;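 also: score merges 667 nm fluorescence intensity with signal-to-noise per printed feature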
[7] = probe aShh binding to arrayed compounds – biochemical, biotinylated probe, 635/667 nm fluorescence, primary screen (AID 1114); details: small-molecule microarray, higher = more signal;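 also: probe is biotin-labelled aShh protein from a stem cell growth factor screen; measures binding of labelled protein to compounds printed on the slide; score merges feature fluorescence at 667 nm with signal-to-noise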
[8] = probe aNog binding to arrayed compounds – biochemical, biotinylated probe, 635/667 nm fluorescence, primary screen (AID 1115); details: small-molecule microarray, higher = more signal;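 also: probe is biotinylated aNog protein used at 0.15 µg/mL for 1 h at 4 C; z-score combines 667 nm fluorescence of each spot with its signal to noise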
[9] = target: Torsin-1A-interacting protein 1 (Homo sapiens) (UniProt Q5JTV8); test: compound microarray binding of lysate hLAP1 – cell lysate, small-molecule microarray, COS7 lysate, 635/667 nm fluorescence, primary screen (AID 1116); details: 635 nm fluorescence, higher = more signal
[10] = target: Alpha-bungarotoxin (Bungarus multicinctus) (UniProt P60615); test: compounds binding labelled alpha-BTX control protein – biochemical, small-molecule microarray, Alexa647 label, 635/667 nm fluorescence, artefact control for SMM control protein annotation, profiling panel (AID 1117); details: alpha-BTX-A647 binding fluorescence, higher = more signal
Alpha-bungarotoxin (Bungarus multicinctus), sequence (P60615 whole entry, looked up): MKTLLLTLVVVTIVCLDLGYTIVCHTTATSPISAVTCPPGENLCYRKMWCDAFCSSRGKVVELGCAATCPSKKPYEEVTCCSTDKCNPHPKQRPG

Torsin-1A-interacting protein 1 (Homo sapiens), sequence (Q5JTV8 whole entry, looked up): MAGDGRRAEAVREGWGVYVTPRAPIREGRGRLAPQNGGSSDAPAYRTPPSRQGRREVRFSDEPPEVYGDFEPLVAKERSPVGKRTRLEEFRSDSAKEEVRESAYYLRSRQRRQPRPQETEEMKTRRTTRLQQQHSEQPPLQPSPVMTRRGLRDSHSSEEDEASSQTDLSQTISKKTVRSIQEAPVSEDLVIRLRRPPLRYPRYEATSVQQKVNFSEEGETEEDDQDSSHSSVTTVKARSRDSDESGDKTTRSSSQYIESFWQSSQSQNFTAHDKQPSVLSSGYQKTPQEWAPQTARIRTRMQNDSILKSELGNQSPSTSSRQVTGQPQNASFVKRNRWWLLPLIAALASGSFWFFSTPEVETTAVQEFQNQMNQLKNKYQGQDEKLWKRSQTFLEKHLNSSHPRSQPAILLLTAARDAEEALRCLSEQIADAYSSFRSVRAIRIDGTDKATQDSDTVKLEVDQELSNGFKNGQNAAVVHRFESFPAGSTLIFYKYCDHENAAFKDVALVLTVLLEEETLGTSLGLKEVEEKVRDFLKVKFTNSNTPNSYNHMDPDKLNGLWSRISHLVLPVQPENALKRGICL
Left-right determination factor 2 (Homo sapiens), sequence (O00292 whole entry, looked up): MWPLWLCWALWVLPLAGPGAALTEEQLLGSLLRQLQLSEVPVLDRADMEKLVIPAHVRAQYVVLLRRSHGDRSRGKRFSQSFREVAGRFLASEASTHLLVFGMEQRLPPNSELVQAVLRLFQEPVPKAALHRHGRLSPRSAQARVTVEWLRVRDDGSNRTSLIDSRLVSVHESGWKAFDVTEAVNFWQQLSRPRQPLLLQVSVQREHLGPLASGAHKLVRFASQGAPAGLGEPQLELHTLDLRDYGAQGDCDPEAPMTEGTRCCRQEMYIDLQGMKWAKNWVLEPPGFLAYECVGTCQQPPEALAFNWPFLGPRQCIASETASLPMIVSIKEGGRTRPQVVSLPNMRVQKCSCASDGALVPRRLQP

| Structure (SMILES) | composite z-score [1] | z-score [2] | composite z-score [3] | composite z-score [4] | composite z-score [5] | composite z-score [6] | composite z-score [7] | composite z-score [8] | composite z-score [9] | composite z-score [10] |
| --- | --- | --- | --- | --- | --- | --- | --- | --- | --- | --- |
| CO[C@H]1COC(=O)[C@H](CCSC)NC(=O)CC=C[C@@H](C)[C@H](OC)COC(=O)[C@@H](OCc2ccccc2)C=C[C@@H]1C | 0.176 | -1.4 | 0.753 | -0.841 | -1.69 | -0.159 | -0.221 | -0.483 | 0.0829 | -0.531 |
| O=C1[C@H]2[C@H]3[C@H](O)[C@H](O)CC(=NOC[C@@H](O)COCc4ccco4)[C@@H]3CC[C@H]2C(=O)N1c1cccc(Oc2ccccc2)c1 | -0.645 | -0.739 | 0.103 | 0.0705 | -0.511 | -0.0758 | -0.289 | -0.29 | -0.0841 | 0.534 |
| CC(C)CON=C1C[C@@H](O)[C@@H](O)[C@@H]2[C@@H]3C(=O)N(c4ccc(F)cc4F)C(=O)[C@@H]3CC[C@@H]12 | 0.463 | -0.049 | 0.339 | 0.0012 | -0.541 | -0.0368 | -0.279 | -0.0563 | 0.142 | 0.421 |
| CON=C(C)CCN1CCCCc2nc(C)c(C)cc21 | -0.111 | -0.319 | 0.679 | -0.327 | -0.817 | 0.11 | -0.147 | -0.337 | 0.445 | -0.0996 |
| O=C1C[C@@H](O)[C@@H](O)[C@@H]2[C@@H]3C(=O)N(C4CCCCC4)C(=O)[C@@H]3CC[C@@H]12 | 0.242 | -0.331 | 0.697 | -0.0958 | -0.397 | -0.177 | 0.0898 | -0.104 | 0.462 | 0.882 |
| COC(=O)[C@@H]1CC[C@H](C)[C@@H](c2ccc(Br)cc2)N1C[C@@H](O)CN=[N+]=[N-] | 0.29 | -0.779 | 0.445 | -0.178 | -0.437 | -0.0403 | 0.0494 | -0.0103 | 0.289 | -0.291 |
| CCOC(=O)[C@H](Cc1ccccc1)NC(=O)CCC1CC(OC(=O)NCc2ccc3c(c2)OCO3)CC2(CCCC(COC(=O)NCCc3ccc(Cl)cc3)O2)O1 (stereo not given in full) | 1.14 | 0.615 | 0.619 | 0.534 | -0.397 | -0.124 | 0.0756 | 0.0308 | -0.0764 | 0.337 |
| CCN1C(=O)[C@H]2[C@H]3[C@H](O)[C@H](O)CC(=NOCC=C(C)CCC=C(C)C)[C@@H]3CC[C@H]2C1=O | 0.57 | -0.44 | 1.29 | -1.09 | -0.347 | -0.087 | -0.282 | -0.158 | 0.0411 | 0.791 |
| C=CC[C@@H]1C=C[C@H](ON=C[C@@H](NS(=O)(=O)c2ccc(C)cc2)[C@H](C)C=CCC(=O)OC)[C@@H](CO)O1 | -0.782 | -0.0493 | 0.917 | -0.83 | -0.984 | -0.13 | -0.138 | -0.402 | 0.269 | 0.452 |
| CC(=O)OC[C@H]1O[C@H](CC=NO[C@@H](C)c2cn([C@H](CO)Cc3ccccc3)nn2)C=C[C@@H]1OC(C)=O | 0.949 | -1.02 | 0.656 | -0.16 | -0.174 | -0.176 | 0.194 | 0.158 | 1.03 | 1.56 |
| CCOC(=O)[C@H](Cc1ccccc1)NC(=O)CCC1CC(OC(=O)NCc2ccc3c(c2)OCO3)CC2(CCCC(COC(=O)NCCOc3ccccc3)O2)O1 (stereo not given in full) | 1.24 | -0.682 | 0.753 | 0.505 | -0.166 | -0.15 | -0.223 | -0.0047 | 0.301 | 0.495 |
| CO[C@@H](C(C)C)[C@@H](C)C1OC(=O)CC1O (stereo not given in full) | -0.175 | 0.975 | 0.0752 | -0.32 | 0.192 | -0.232 | -0.171 | -0.478 | -0.214 | -0.427 |
| CC(C)(C)N1C(=O)[C@H]2[C@H]3[C@H](O)[C@H](O)CC(=NNC(=O)OCc4ccccc4)[C@@H]3CC[C@H]2C1=O | 0.594 | 0.508 | 0.432 | -0.213 | -0.412 | -0.0721 | -0.399 | -0.137 | 0.505 | 0.162 |
| COCCNC(=O)OCC1CCCC2(CC(OC(=O)NCc3cccc4ccccc34)CC(CCC(=O)N[C@@H](C)C(=O)OC)O2)O1 (stereo not given in full) | 1.35 | -0.942 | 0.781 | 0.171 | -0.62 | -0.144 | -0.0006 | -0.256 | 0.002 | 0.801 |
| CCN1C(=O)[C@H]2[C@H]3[C@H](O)[C@H](O)CC(=NOC(C)CN4CCCc5nc(C)c(C)cc54)[C@@H]3CC[C@H]2C1=O (stereo not given in full) | 0.562 | -1.21 | 0.803 | -0.528 | -1.03 | -0.0478 | 0.275 | 0.182 | 0.304 | -0.0882 |
| C=CC[C@@H]1C=C[C@H](Oc2ccc(C)cc2)[C@@H](COC(=O)NCc2cccc3ccccc23)O1 | 0.286 | -2.78 | 0.129 | -0.716 | -0.547 | -0.0271 | -0.0793 | -0.0496 | 0.0431 | -0.212 |
| CC(C)CON=C1C[C@@H](O)[C@@H](O)[C@@H]2[C@@H]3C(=O)N([C@@H](C)c4ccccc4)C(=O)[C@@H]3CC[C@@H]12 | -0.0319 | -0.265 | 0.236 | -0.231 | -0.282 | -0.124 | -0.289 | -0.222 | 0.179 | 0.0887 |
| CC(=O)OC[C@H]1O[C@H](CC=NO[C@@H](C)c2cc(-c3c(C)cc(C)cc3C)no2)C=C[C@@H]1OC(C)=O | -0.0612 | -0.83 | -0.111 | -0.176 | 0.0084 | -0.208 | -0.223 | -0.135 | -0.502 | 0.753 |
| CSCC[C@@H]1NC(=O)CC=C[C@@H](C)COC(=O)[C@H](C)COC1=O | -1.63 | 0.894 | 1.71 | -2.28 | -3.17 | -0.286 | -0.0035 | -0.321 | 0.443 | -1.96 |
| O=C1C[C@@H](O)[C@@H](O)[C@@H]2[C@@H]3C(=O)N(c4ccc(F)cc4F)C(=O)[C@@H]3CC[C@H]12 | 0.473 | -0.313 | 0.681 | -0.134 | -0.519 | -0.0718 | -0.18 | -0.213 | 0.82 | 0.0317 |
| COc1ccc(COC(=O)NN=C2C[C@@H](O)[C@@H](O)[C@@H]3[C@@H]4C(=O)N(C[C@@H]5CCCO5)C(=O)[C@@H]4CC[C@H]23)cc1 | -0.491 | -0.186 | -0.34 | -0.325 | 0.237 | 0.0162 | -0.138 | -0.103 | 0.656 | 0.418 |
| CCN1C(=O)[C@H]2[C@H]3[C@H](O)[C@H](O)CC(=NOCC(C)C)[C@H]3CC[C@H]2C1=O | -0.0775 | 0.295 | 0.535 | -0.185 | -0.987 | -0.0542 | -0.138 | -0.238 | 0.152 | -0.14 |
| CCc1cc2c(nc1CC)CCN(CCC(C)=NOC(C)CN1CCCCc3nc(C)c(C)cc31)C2 (stereo not given) | 1.38 | -4.08 | 0.772 | 0.499 | 0.455 | -0.0735 | 0.0639 | -0.1 | 0.272 | 0.946 |
| CC(C)CON=C1C[C@@H](O)[C@@H](O)[C@@H]2[C@@H]3C(=O)N(Cc4ccc5c(c4)OCO5)C(=O)[C@@H]3CC[C@@H]12 | 0.44 | 0.081 | -0.119 | 0.349 | -0.311 | -0.0279 | -0.0769 | -0.103 | 0.086 | 0.748 |
| CCN1C(=O)[C@H]2[C@H]3[C@H](O)[C@H](O)CC(=NO[C@@H]4O[C@H](COC(C)=O)[C@@H](OC(C)=O)[C@H](OC(C)=O)[C@H]4OC(C)=O)[C@@H]3CC[C@H]2C1=O | 0.519 | -0.835 | 0.671 | -0.41 | -0.564 | 0.0151 | 0.126 | 0.166 | 0.256 | 0.721 |
| CC(C)CN1CCc2nc(-c3ccccc3)c3c(c2C1)CO[C@@H](C)C3 | 1.01 | -0.791 | 0.881 | 0.566 | 0.32 | -0.0285 | 0.0751 | -0.149 | 0.152 | 0.365 |
| COC(=O)[C@H](C)NC(=O)CCC1CC(OC(=O)NCc2cccc3ccccc23)CC2(CCCC(COC(=O)NCCC(C)C)O2)O1 (stereo not given in full) | 0.991 | -0.243 | 0.449 | -0.234 | -0.371 | -0.109 | -0.147 | -0.268 | -0.228 | -0.178 |
| COC(=O)[C@H](CCSC)NC(=O)CC=C[C@@H](C)CO | 0.264 | 0.748 | 1.58 | -1.12 | -2.32 | 0.149 | -0.0192 | -0.394 | 1.21 | -0.614 |
